Measured values: PubChem BioAssay (NCATS)
Where “and” joins values, the source holds several entries; their conditions need not be identical. Equal entries are not always repeated. Inconclusive results are not listed. A call without a number means that no potency is given here. Unmarked numbers belong to inactive results. Calls of active or inactive are those of the source. Unless noted, calls come from the whole dose curve; as a rule, active = well fitted curve in the direction sought with a large enough effect; inconclusive = small, poorly fitted or top-dose-only effect, or another doubt; inactive = no such curve, though single readings can be large; an effect the other way counts as inactive or inconclusive.

Assays:
[1] = target: Bile acid receptor (Homo sapiens) (UniProt Q96RI1); assay: qHTS assay for small molecule antagonists of farnesoid X receptor signaling (AID 588526; calls by dose curve)
Bile acid receptor (Homo sapiens), sequence (Q96RI1 whole entry, looked up): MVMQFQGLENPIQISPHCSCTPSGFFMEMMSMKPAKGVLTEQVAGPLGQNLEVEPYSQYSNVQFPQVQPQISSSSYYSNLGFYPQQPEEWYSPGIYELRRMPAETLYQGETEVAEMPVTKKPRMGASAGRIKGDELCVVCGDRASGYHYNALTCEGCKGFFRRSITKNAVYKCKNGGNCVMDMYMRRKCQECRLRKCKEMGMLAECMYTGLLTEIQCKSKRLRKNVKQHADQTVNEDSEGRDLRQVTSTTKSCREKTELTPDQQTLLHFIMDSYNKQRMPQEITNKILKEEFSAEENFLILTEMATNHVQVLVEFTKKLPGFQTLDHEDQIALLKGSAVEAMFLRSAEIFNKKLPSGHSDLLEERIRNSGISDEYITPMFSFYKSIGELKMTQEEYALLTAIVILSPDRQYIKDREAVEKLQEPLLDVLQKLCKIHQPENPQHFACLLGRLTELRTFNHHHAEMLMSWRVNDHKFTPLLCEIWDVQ
How it was run: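 Concentration-response titrations were fitted to the Hill equation for half-maximal inhibition and maximal response, with data normalised to 50 uM chenodeoxycholic acid and DMSO control wells. Cells: FXR-UAS-bla HEK293T, dialyzed FBS.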

[2] = target: Glucocorticoid receptor (Homo sapiens) (UniProt P04150); assay: qHTS assay for small molecule agonists of glucocorticoid receptor signaling (AID 588532; active = well fitted curve in the direction sought with a large enough effect in the signal ratio, with a control signal flat; the % refers to the signal ratio); details: HeLa MMTV-bla, beta-lactamase ratio, agonist, 18 h; active compounds read high; percent of dexamethasone control, DMSO zero
Glucocorticoid receptor (Homo sapiens), sequence (P04150 whole entry, looked up): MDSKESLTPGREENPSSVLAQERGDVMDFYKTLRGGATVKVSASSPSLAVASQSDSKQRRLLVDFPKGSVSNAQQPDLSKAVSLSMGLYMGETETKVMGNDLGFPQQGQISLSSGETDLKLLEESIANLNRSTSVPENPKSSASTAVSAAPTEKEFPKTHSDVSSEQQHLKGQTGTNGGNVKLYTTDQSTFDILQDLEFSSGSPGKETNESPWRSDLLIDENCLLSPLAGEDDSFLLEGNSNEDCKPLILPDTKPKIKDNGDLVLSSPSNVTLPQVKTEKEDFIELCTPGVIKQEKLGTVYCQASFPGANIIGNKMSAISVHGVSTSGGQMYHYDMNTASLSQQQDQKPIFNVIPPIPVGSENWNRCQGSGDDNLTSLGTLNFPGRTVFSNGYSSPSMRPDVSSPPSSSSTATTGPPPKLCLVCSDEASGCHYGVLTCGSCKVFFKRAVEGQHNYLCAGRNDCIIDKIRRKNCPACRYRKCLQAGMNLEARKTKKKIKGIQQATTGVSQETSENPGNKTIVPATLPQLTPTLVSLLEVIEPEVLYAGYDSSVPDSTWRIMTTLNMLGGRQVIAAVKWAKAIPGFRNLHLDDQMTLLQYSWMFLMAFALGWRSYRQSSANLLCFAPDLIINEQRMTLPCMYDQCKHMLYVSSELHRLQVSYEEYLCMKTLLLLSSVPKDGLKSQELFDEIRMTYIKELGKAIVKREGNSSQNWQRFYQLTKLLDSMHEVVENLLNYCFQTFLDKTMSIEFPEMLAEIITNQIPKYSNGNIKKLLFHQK
How it was run: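 Titration series, up to 92 uM, applied to GRE-bla HeLa cells for 18 h at 37 C. Detection by CCF4 FRET substrate after 2 h at RT.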

[3] = qHTS assay for small molecule activators of the nuclear factor-kappa B (NF-kB) signaling pathway (AID 651749; active = well fitted activation curve with a large enough effect in the signal ratio; the % refers to the signal ratio); details: NF-kB-bla ME-180 cells, beta-lactamase FRET ratio, 16 h; active compounds read high
How it was run: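 ME-180 cells stably carrying a beta-lactamase reporter under an NF-kB response element were exposed to compound or DMSO vehicle for 16 hr at 37C, 5% CO2. Pathway activation was read by FRET, since reporter expression disrupts FRET.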

[4] = qHTS assay for small molecule agonists of the antioxidant response element (ARE) signaling pathway measured by Nrf2-dependant transcriptional activity (AID 720636; active = well fitted curve in the direction sought with a large enough effect in the repeat runs; an effect the other way counts as inactive or inconclusive;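 note: HepG2 cells with an ARE-driven luciferase reporter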)
How it was run: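 First, ARE-luc HepG2 cells attached for 6 hr at 37 C in 1% dialyzed FBS medium. Next, compound or DMSO was added and incubated 16 hr. Finally, ONE-Glo reagent was added and luminescence measured after 30 min.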

[5] = qHTS for Inhibitors of the vitamin D receptor (VDR): Hit Validation using a Texas Red Assay (AID 602201); details: VDR coregulator binding, Texas Red fluorescence polarization; agonist-bound VDR ligand-binding domain; note: potency is the fitted concentration of half-maximal effect
How it was run: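 Fluorescence polarization (Ex 595/Em 615 nm) of Texas Red (7 nM) with 1.5 uM VDR-LBD and LG19078 (final concentrations). Compounds were incubated for 2 hours at room temperature.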

[6] = target: ATP-dependent 6-phosphofructokinase (Trypanosoma brucei brucei) (UniProt O15648); assay: qHTS Assay to Find Inhibitors of T. brucei phosphofructokinase: hit validation (AID 492961);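 note: luminescence reports ADP formed as PFK phosphorylates fructose-6-phosphate with ATP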
ATP-dependent 6-phosphofructokinase (Trypanosoma brucei brucei), sequence (O15648 whole entry, looked up): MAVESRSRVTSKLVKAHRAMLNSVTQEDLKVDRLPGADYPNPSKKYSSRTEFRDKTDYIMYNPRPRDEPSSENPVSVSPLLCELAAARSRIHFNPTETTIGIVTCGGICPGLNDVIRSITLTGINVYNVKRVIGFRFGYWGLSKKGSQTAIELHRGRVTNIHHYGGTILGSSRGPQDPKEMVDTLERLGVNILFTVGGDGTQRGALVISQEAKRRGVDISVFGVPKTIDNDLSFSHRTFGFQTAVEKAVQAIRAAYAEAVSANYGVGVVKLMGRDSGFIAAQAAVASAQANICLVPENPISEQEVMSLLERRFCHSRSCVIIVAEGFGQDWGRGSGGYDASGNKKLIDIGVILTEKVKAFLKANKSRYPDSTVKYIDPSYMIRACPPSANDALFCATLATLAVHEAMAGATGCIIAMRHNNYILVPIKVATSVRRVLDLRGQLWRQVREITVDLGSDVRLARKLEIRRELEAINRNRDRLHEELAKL
How it was run: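 Percent activity derived from corrected luminescence, normalized between 0x and 1x enzyme controls, then fitted to concentration-response curves. Conditions: 1.25 nM PFK, 0.1 mM ATP, 0.5 mM F6P, 45 min RT.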

AS120 = assay: qHTS profiling for inhibitors of Plasmodium falciparum proliferation (AID 504749); note: nearly all actives have a fitted effect of over 60% in size; details: P. falciparum in erythrocytes, SYBR Green DNA, 72 h; series mostly up to 28.7 µM
How it was run: (§1)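 P. falciparum-infected erythrocytes (0.3% parasitemia, 2.5% hematocrit final) were exposed to compounds for 72 h at 37 C in 5% CO2, then lysed with SYBR Green buffer overnight at room temperature; parasite DNA fluorescence was normalized to artemisinin and DMSO controls.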

ATS189 = assay: as above; details: P. falciparum in erythrocytes, SYBR Green DNA, 72 h; series mostly up to 28.7 µM
How it was run: as §1

CP191 = assay: as above; details: P. falciparum in erythrocytes, SYBR Green DNA, 72 h; series mostly up to 28.7 µM
How it was run: as §1

CP194 = assay: as above; details: P. falciparum in erythrocytes, SYBR Green DNA, 72 h; series mostly up to 28.7 µM
How it was run: as §1

CP203 = assay: as above; details: P. falciparum in erythrocytes, SYBR Green DNA, 72 h; series mostly up to 28.7 µM
How it was run: as §1

CP247 = assay: as above; details: P. falciparum in erythrocytes, SYBR Green DNA, 72 h; series mostly up to 28.7 µM
How it was run: as §1

CP291 = assay: as above; details: P. falciparum in erythrocytes, SYBR Green DNA, 72 h; series mostly up to 28.7 µM
How it was run: as §1

DFO2036 = assay: as above; details: P. falciparum in erythrocytes, SYBR Green DNA, 72 h; series mostly up to 28.7 µM
How it was run: as §1

DIV14 = assay: as above; details: P. falciparum in erythrocytes, SYBR Green DNA, 72 h; series mostly up to 28.7 µM
How it was run: as §1

DIV17 = assay: as above; details: P. falciparum in erythrocytes, SYBR Green DNA, 72 h; series mostly up to 28.7 µM
How it was run: as §1

GB4 = assay: as above; details: P. falciparum in erythrocytes, SYBR Green DNA, 72 h; series mostly up to 28.7 µM
How it was run: as §1

PC49 = assay: as above; details: P. falciparum in erythrocytes, SYBR Green DNA, 72 h; series mostly up to 28.7 µM
How it was run: as §1

TAB113 = assay: as above; details: P. falciparum in erythrocytes, SYBR Green DNA, 72 h; series mostly up to 28.7 µM
How it was run: as §1

W2 = assay: as above; details: P. falciparum in erythrocytes, SYBR Green DNA, 72 h; series mostly up to 28.7 µM
How it was run: as §1

CC(=O)[C@H]1[C@H](C#N)C[C@H]2[C@@H]3CC=C4C[C@@H](O)CC[C@]4(C)[C@H]3CC[C@@]21C
outcome [1]: inactive | activation [2]: -8.47% and 3.7% | activation [3]: -1.18% and -2.42% | outcome [4]: inactive

O=C1c2ccccc2CC[C@H]1CNCCc1ccc(O)cc1
Potency [5]: 25.1 µM (active)

C/C=C1\C2C=C(C)CC1(N)c1ccc(=O)[nH]c1C2 (stereo not given)
outcome [6]: inactive | Potency (AS120): inactive | Potency (ATS189): inactive | Potency (CP191): inactive | Potency (CP194): inactive | Potency (CP203): inactive | Potency (CP247): inactive | Potency (CP291): inactive | Potency (DFO2036): inactive | Potency (DIV14): inactive | Potency (DIV17): inactive | Potency (GB4): inactive | Potency (PC49): inactive | Potency (TAB113): inactive | Potency (W2): inactive
